Holding throughout (assay): NCI-60 one-dose screen, 48 h (100 = growth as untreated, 0 = no growth, -100 = all killed)
What all share (conditions): 10 µM unless noted

The subject of assay [1] is NCI-H226 lung.
Assay [2] deals with NCI-H322M lung.
Assay [3] concerns HOP-62 NSCLC.
For assay [4], the system named is NCI-H460 lung.
Assay [5] deals with HOP-92 NSCLC.
The test system of assay [6] is NCI-H522 lung.
Assay [7] deals with A549/ATCC NSCLC.
Assay [8] deals with 786-0 renal.
In assay [9] the test system is COLO 205 colon.
Assay [10] concerns DU-145 prostate.
The test system of assay [11] is K-562 leukemia.
For assay [12], the system named is MALME-3M melanoma.
Assay [13] has as its system MDA-MB-231 breast.
Assay [14] concerns RXF 393 renal.
Assay [15] concerns SF-268 CNS.
In assay [16] the test system is SF-295 CNS.
The subject of assay [17] is SF-539 CNS.
The subject of assay [18] is UACC-257 melanoma.
Assay [19] relates to NCI-H23 lung.
Assay [20] has as its system M14 melanoma.

Compounds without any hit were thinned out: in the full panel of roughly 83,000, 20% have a hit.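 Single-dose data. Exposure time 48 hours. Values below 10 considered active.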 Unmarked numbers belong to inactive results. Active and inactive are the calls of the source.

In the case of `O=C(O)c1ccccc1C(F)(F)F`, the growth in assay [1] is 89.2%; in assay [2], 106%; in assay [3], 103%; in assay [4] it was 102%; in assay [5] it was 88.2%; in [6], 72.1%. Besides, the growth was 16.1% in [7]; 96.2% in assay [8]; 102% in assay [9]; 102% in [10]; 102% in assay [11]; 103% in [12]. Further, the growth in assay [13] was 95.3%; in [14], 102%; in [15], 96.3%; in [16], 95.6%; in assay [17], 93.7%; in assay [18] it was -1.89% (active).
`CC1(C)C(=O)/C(=C\c2ccco2)C[C@]2(C)[C@H]3CC=C4[C@@H]5C[C@](C)(C(=O)O)CC[C@]5(C)CC[C@@]4(C)[C@]3(C)CC[C@@H]12`: the growth was -64% [100 µM] (active) in assay [19]; -29.3% [100 µM] (active) in [1]; -91.9% [100 µM] (active) in assay [2]; -67.7% [100 µM] (active) in [3]; -73.5% [100 µM] (active) in [4]; -64.4% [100 µM] (active) in assay [6]. Besides, the growth was -67.6% [100 µM] (active) in assay [7]; -53.6% [100 µM] (active) in [8]; -62.2% [100 µM] (active) in assay [9]; -33.5% [100 µM] (active) in assay [10]; 4.42% [100 µM] (active) in [11]; -70% [100 µM] (active) in [12]. Moreover, the growth was -58.5% [100 µM] (active) in assay [13]; -85.6% [100 µM] (active) in [14]; -77.7% [100 µM] (active) in [15]; -48.8% [100 µM] (active) in assay [16]; -77.5% [100 µM] (active) in assay [17]; -49.3% [100 µM] (active) in [18].
With `COc1cc2c(c(Br)c1N)-c1cc(Br)c(N)cc1C2=O`, the growth is 49.9% in [19]; -24.1% (active) in [1]; 71.2% in [2]; 60.8% in assay [3]; 45.7% in assay [4]; 70.5% in assay [6]. The growth was 83.5% in assay [7]; 58.8% in assay [8]; 79.3% in [9]; 79.1% in assay [10]; 94.9% in assay [11]; 76.7% in assay [12]. Besides, the growth in [13] was 29.2%; in [14], 69.9%; in assay [15] it was 61.6%; in assay [16] it was 57.2%; in assay [17], 37%; in [18] it was 92.3%. Besides, the growth in assay [20] was 91.1%.
Regarding `CC(C)[C@H]1COC(=O)N1[C@@H]1C(=O)N([C@@H](CCC(=O)N2CCN(C3CCCC3)CC2)C(=O)N[C@@H]2CCCc3ccccc32)[C@@H]1/C=C/c1cccc(Cl)c1`, the growth in [19] was 72.1%; in assay [1], 88.9%; in assay [2], 57.9%; in [3], 79%; in assay [4], 46.2%; in assay [6], 75.5%. The growth in assay [7] is 35.9%; in assay [8] it was 54.9%; in [9], 57.7%; in assay [10], 65.3%; in assay [11] it was 45.5%; in assay [12], 82.3%. For the same molecule, the growth in assay [13] is 44.7%; in assay [14] it was 50%; in assay [15], 28.5%; in [16], 54%; in assay [17], 68.9%; in [18] it was 20.5%. In addition, the growth in [20] is 36.6%.
On to `O=C(NNc1ccc(-c2ccccc2)nn1)c1ccc(F)cc1`, for which the growth is 104% in assay [19]; 98.7% in assay [1]; 94.3% in [2]; 106% in assay [3]; 99.1% in assay [4]; 95.2% in [6]. Moreover, the growth in assay [7] is 98.4%; in assay [8], 78%; in assay [9] it was 112%; in [10], 88.9%; in [11], 98.5%; in assay [12], 109%. Besides, the growth was 94.5% in assay [13]; 82.1% in assay [14]; 88.8% in [15]; 95.3% in assay [16]; 93.4% in assay [17]; 108% in [18]. In addition, the growth in [20] is 99.9%.
Regarding `C=C(C)C1CCC2(C(=O)O)CCC3(C)C(CCC4C5(C)CCC(OC(=O)NCc6ccccc6)C(C)(C)C5CCC43C)C12` (stereo not given), the growth in assay [19] was 32.3%; in assay [1] it was 44.8%; in [2], 59.3%; in assay [3] it was 48.4%; in assay [4], 29.4%; in [6] it was -6.51% (active). Moreover, the growth was 26.7% in [7]; 44.8% in [8]; 13.7% in assay [9]; 56.2% in assay [10]; 28.5% in assay [11]; 72.1% in assay [12]. Further, the growth in assay [13] was 53.6%; in [14], 60.2%; in [15], 65.4%; in [16], 41.9%; in [17], 53.5%; in assay [18], 29.3%. Besides, the growth in assay [20] is 45.6%.
In the case of `O=C1CN(Cc2ccc(C(=O)NO)cc2)C(=O)[C@@H](Cc2ccccc2)N1`, the growth was 100% in [19]; 104% in assay [1]; 102% in [2]; 102% in [3]; 103% in assay [4]; 98.2% in assay [6]. In addition, the growth in [7] was 96.4%; in [8] it was 95.8%; in [9], 114%; in assay [10], 111%; in [11], 98%; in assay [12], 94%. Also, the growth in assay [13] is 102%; in assay [14] it was 112%; in assay [15] it was 99.7%; in [16], 99.3%; in assay [17], 99.7%; in assay [18], 93.2%. Besides, the growth in assay [20] was 107%.
Turning to `Cn1cc(-c2noc(-c3cn(C)c4ncc(F)cc34)n2)c2ccccc21`, the growth was 75.1% in [19]; 76.7% in [1]; 41.3% in assay [2]; 36.3% in [3]; 22.9% in assay [4]; 66.2% in assay [6]. The growth in assay [7] was 37.9%; in assay [8], 33.6%; in [9], 66.7%; in assay [10], 79.2%; in assay [11] it was 77%; in [12], 66%. Also, the growth is 55.1% in assay [13]; 73.1% in assay [14]; 71.4% in assay [15]; 49.6% in assay [16]; 75.2% in [17]; 101% in assay [18]. Further, the growth in [20] is 71.7%.
